Source: PubChem BioAssay AID651839 (Vanderbilt Specialized Chemistry Center, 2012)
Measured potencies and affinities stand elsewhere. Active and inactive are the calls of the source.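 Rule for the calls: active = compounds whose mean inhibitory potency against the glutamate signal is under 30 µM; inactive = the rest.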

Target: Metabotropic glutamate receptor 3 (Rattus norvegicus) (UniProt P31422)
Assay: mGlu3 negative allosteric modulator potency, dose response, HEK/GIRK cells, thallium flux, rat (AID 651839)
Details: HEK293 GIRK rat mGlu3, thallium flux fluorescence; series mostly up to 30 µM; percent of glutamate max response: at the top concentration

Metabotropic glutamate receptor 3 (Rattus norvegicus), sequence (P31422 whole entry, looked up): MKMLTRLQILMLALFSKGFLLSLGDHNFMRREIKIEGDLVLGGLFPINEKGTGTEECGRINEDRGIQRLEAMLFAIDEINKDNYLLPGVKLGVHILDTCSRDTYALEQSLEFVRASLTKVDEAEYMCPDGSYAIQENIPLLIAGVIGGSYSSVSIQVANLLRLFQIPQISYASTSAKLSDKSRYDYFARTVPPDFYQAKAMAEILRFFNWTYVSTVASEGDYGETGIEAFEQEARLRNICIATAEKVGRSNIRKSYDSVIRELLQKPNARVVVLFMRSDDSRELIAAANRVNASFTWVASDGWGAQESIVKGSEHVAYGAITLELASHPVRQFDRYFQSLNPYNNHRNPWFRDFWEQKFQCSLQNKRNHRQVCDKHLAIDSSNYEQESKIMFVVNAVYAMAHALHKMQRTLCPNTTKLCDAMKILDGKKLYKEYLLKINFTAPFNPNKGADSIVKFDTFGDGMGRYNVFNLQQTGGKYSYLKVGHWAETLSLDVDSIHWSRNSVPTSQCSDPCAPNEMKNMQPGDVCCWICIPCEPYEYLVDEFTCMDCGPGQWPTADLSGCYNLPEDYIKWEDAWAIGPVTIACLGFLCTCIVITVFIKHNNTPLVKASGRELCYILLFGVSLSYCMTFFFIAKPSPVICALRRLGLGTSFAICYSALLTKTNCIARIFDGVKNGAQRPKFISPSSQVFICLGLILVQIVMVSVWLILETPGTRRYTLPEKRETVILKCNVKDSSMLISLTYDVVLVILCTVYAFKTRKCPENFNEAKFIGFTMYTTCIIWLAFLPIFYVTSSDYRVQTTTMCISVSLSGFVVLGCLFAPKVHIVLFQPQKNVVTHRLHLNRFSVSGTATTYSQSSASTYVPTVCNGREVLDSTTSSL

| Compound | percent of glutamate max response |
| --- | --- |
| COc1ccc(COc2ccc(C(=O)NCCC(C)(C)C)cc2)cc1 | 83.7 (inactive) |
| COc1ccc(C#Cc2ccc(C(=O)NCCC(C)(C)C)cc2)c(F)c1 | 95 (inactive) |
| COc1ccc(COc2ccc(C(=O)N3CCCC(OC)C3)cc2)cc1 (stereo not given) | 83.7 (inactive) |
| COc1ccc(COc2ccc(C(=O)N3CC[C@H](O)C3)cc2)cc1 | 91.9 (inactive) |
| O=C(c1ccc2cc(-c3ccncc3)ccc2c1)N1CCCC(CO)C1 (stereo not given) | 98.1 (inactive) |
| COc1ccc(C#Cc2ccc(C(=O)NCC(C)(C)O)cc2)c(F)c1 | 82.2 (inactive) |
| COc1ccc(C#Cc2ccc(C(=O)NC(C)(C)CO)cc2)c(F)c1 | 90.1 (inactive) |
| COc1ccc(COc2ccc(C(=O)N3CCC(CO)C3)cc2)cc1 (stereo not given) | 88.3 (inactive) |
| COc1ccc(COc2ccc(C(=O)N3CC[C@@H](O)C3)cc2)cc1 | 86 (inactive) |
| COc1ccc(COc2ccc(C(=O)N3CCC(OC)C3)cc2)cc1 (stereo not given) | 93.4 (inactive) |
